This is a sample that favours compounds with a hit; in the whole collection about 6.7% have one here.
Pf Dd2 inh = P. falciparum Dd2 growth inhibitors, primary screen, SYBR Green fluorescence, single dose replicates; 72 h; active compounds read low; activity change, % at 10 µM; 94,000 tested, 2.3% active; AID 1159554, 2015; in the data active = activity change below about -80%; inconclusive = no clear call, values can overlap the other calls
T cruzi growth-1 = T. cruzi intracellular proliferation inhibitors, primary screen, cell-based, beta-gal Tulahuen parasites, NIH3T3 host, luminescence; inhibition, % at 8.34 µM; 77,000 tested, 5.9% active; T. cruzi beta-gal in NIH3T3, GalScreen luminescence, 90 h;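 active = mean inhibition above about 93%, with at least 55% of replicates each passing it, limit read from the data, passing the limit was not always enough; inconclusive = only one of those two conditions holds; inactive = neither condition holds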
C diff growth = C. difficile growth inhibitors, primary screen, HTS | growth activity, negative = inhibition, % at 16 µg/mL (by protocol) | Clostridium difficile clinical isolate growth, OD600, 24 h; active compounds read low | 86,000 tested, 0.25% active;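 active = mean growth activity at or below -80% and every replicate also at or below -80%; inconclusive = mean at or below -80% but some replicate above -80%; inactive = mean growth activity above -80%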;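 also: 0% = DMSO wells and -100% = levofloxacin 16 µg/mL wells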
T cruzi growth-2 = T. cruzi intracellular proliferation inhibitors, confirmation, cell-based, NIH3T3 host, beta-gal parasite, luminescence, cherry-pick; inhibition, % at 8.35 µM; T. cruzi beta-gal in NIH3T3, GalScreen luminescence, 90 h; 5,600 tested, 72% active; shares compounds with T cruzi growth-1;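 active = mean replicate inhibition above about 95% and at least 55% of replicates individually reaching it, limit read from the data; inconclusive = only one of the two criteria is met; inactive = neither criterion is met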
T cruzi growth-3 = inhibitors of intracellular T. cruzi replication, confirmation, NIH3T3 host cells, beta-gal parasites, cherry-pick, set 2; shares compounds with T cruzi growth-1; T. cruzi beta-gal in NIH3T3, GalScreen luminescence, 90 h; inhibition, % at 2.09 µM; 5,600 tested, 21% active; AID 651740, 2012;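 active = mean inhibition above about 95%, with at least 55% of replicates also reaching it, limit read from the data; inconclusive = meets just one of the two conditions; inactive = meets neither condition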;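 also: plate controls were neutral control median for no effect and positive control median for full effect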
NIH3T3 tox = cytotoxicity in mouse NIH/3T3 fibroblasts, confirmation, cytotoxicity control for T. cruzi proliferation inhibitor project, cell-based, cherry-pick, single point; cytotoxicity (signal decrease), % at 8.35 µM; shares compounds with T cruzi growth-1; 5,600 tested, 14% active; NIH/3T3 viability, CellTiter-Glo ATP luminescence, 90 h;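 active = mean signal decrease across replicates above about 35% based on untreated-well scatter, with enough replicates individually passing, limit read from the data; inconclusive = no rule stated though some were filed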;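 also: 0% = median of neutral control wells and 100% = median of positive control wells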
NIH3T3 tox 2 = NIH/3T3 fibroblast cytotoxicity, confirmation, cytotoxicity control, cell-based, cherry-pick, single point, set 2 | shares compounds with T cruzi growth-1 | NIH/3T3 viability, CellTiter-Glo ATP luminescence, 90 h | inhibition, % at 24.9 µM | 5,600 tested, 56% active;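 active = mean loss of cell viability signal at or above a set limit, and enough replicates individually reaching it; inconclusive = meets only the mean limit or only the replicate share; inactive = meets neither condition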;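 also: 0% = median of neutral control wells and 100% = median of positive control wells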
Numbers without * were called inactive; ! = a repeat was not active.

Results for CCN1[C@@H]2c3ccc(C4=CCCC4)c(=O)n3C[C@H]1[C@H](CO)[C@H]2C(=O)NCc1ccccn1 ?
Pf Dd2 inh: 9.0; T cruzi growth-1: 75.2; C diff growth: -2.1

Results for O=C(C[C@@H]1CC[C@H]2[C@@H](COC[C@@H](O)CN2C(=O)Nc2ccc(Cl)c(Cl)c2)O1)NCc1ccc(F)cc1 ?
Pf Dd2 inh: 2.5; T cruzi growth-1: -33.8; C diff growth: -28.1

How did COc1ccc(NC(=O)N[C@@H]2CC[C@@H](CCn3cc(-c4ccccc4F)nn3)O[C@H]2CO)cc1 do in these assays?
Pf Dd2 inh: -4.3; T cruzi growth-1: -2.3; C diff growth: -3.7

Results for N#Cc1cccc(-c2ccc([C@@H]3[C@H](CO)N4CCCCN(C(=O)Nc5ccc(F)cc5)C[C@@H]34)cc2)c1 ?
Pf Dd2 inh: 7.6; T cruzi growth-1: 94.1; C diff growth: 73.0

How did C[C@H](CO)N1C[C@H](C)[C@H](CN(C)C(=O)C2CCCCC2)Oc2cc(Br)ccc2S1(=O)=O do in these assays?
Pf Dd2 inh: -3.6; T cruzi growth-1: 29.5; C diff growth: 7.5

Results for CC(C)C#Cc1cnc2c(c1)C(=O)N([C@@H](C)CO)C[C@H](C)[C@@H](CN(C)C(=O)CN1CCOCC1)O2 ?
Pf Dd2 inh: 34.6; T cruzi growth-1: -0.5; C diff growth: -0.6

How did C[C@@H]1CN([C@H](C)CO)S(=O)(=O)c2ccc(C#Cc3cccc(F)c3)cc2O[C@@H]1CN(C)C do in these assays?
Pf Dd2 inh: -61.6; T cruzi growth-1: -81.0; C diff growth: 5.2

Results for O=C(C[C@H]1CC[C@@H]2[C@H](COC[C@@H](O)CN2CCC(F)(F)F)O1)N1CCC(Cc2ccccc2)CC1 ?
Pf Dd2 inh: -1.5; T cruzi growth-1: inconclusive; C diff growth: -7.9; T cruzi growth-2: 37.0; T cruzi growth-3: -23.5; NIH3T3 tox: -13.4; NIH3T3 tox 2: 2.4

Results for N#C[C@@H]1[C@@H](c2ccc(C3=CCCCC3)cc2)[C@@H](CO)N1C(=O)NC1CCCC1 ?
Pf Dd2 inh: -44.2; C diff growth: -6.9

Results for OC[C@@H]1[C@@H](c2ccc(C#Cc3cccnc3)cc2)[C@@H]2CN(Cc3ccccc3F)CCCCN12 ?
Pf Dd2 inh: -63.0; T cruzi growth-1: 112.1*; C diff growth: -2.6; T cruzi growth-2: 102.7*; T cruzi growth-3: 98.3*; NIH3T3 tox: 35.9*; NIH3T3 tox 2: 103.8*

What do the screens show for `COc1cccc(S(=O)(=O)Nc2ccc3c(c2)[C@H]2C[C@H](CC(=O)NCc4ccccc4F)O[C@@H](CO)[C@H]2O3)c1`?
Pf Dd2 inh: -27.7; T cruzi growth-1: -29.7; C diff growth: 8.5

Results for C[C@@H](O)C#Cc1ccc([C@H]2[C@H]3CN(S(=O)(=O)c4ccccc4)CCCCN3[C@H]2CO)cc1 ?
Pf Dd2 inh: inconclusive; T cruzi growth-1: 72.5; C diff growth: -5.8

What do the screens show for `C[C@H](CO)N1C[C@H](C)[C@H](CN(C)C(=O)CCCN(C)C)OCCCC[C@H](C)Oc2ccc(NS(=O)(=O)c3cn(C)cn3)cc2C1=O`?
Pf Dd2 inh: 49.5; T cruzi growth-1: -26.9; C diff growth: 6.4

Results for C[C@@H]1CN([C@H](C)CO)S(=O)(=O)c2ccc(Br)cc2O[C@H]1CN(C)C(=O)C1CCCCC1 ?
Pf Dd2 inh: -23.0; T cruzi growth-1: 100.3*!; C diff growth: -3.2; T cruzi growth-2: 33.9; T cruzi growth-3: -0.4; NIH3T3 tox: 10.2; NIH3T3 tox 2: 48.1*

Results for C[C@@H]1CN([C@@H](C)CO)C(=O)c2cc(NC(=O)Nc3ccccc3)ccc2O[C@H]1CN(C)Cc1ccc(Oc2ccccc2)cc1 ?
Pf Dd2 inh: -12.9; T cruzi growth-1: 57.5; C diff growth: 10.1

What do the screens show for `COc1ccc(NC(=O)Nc2ccc3c(c2)C(=O)N([C@@H](C)CO)C[C@H](C)[C@H](CN(C)C(=O)Nc2ccc4c(c2)OCO4)OCCCC[C@H](C)O3)cc1`?
Pf Dd2 inh: -24.6; T cruzi growth-1: inconclusive; C diff growth: 3.3; T cruzi growth-2: 108.4*; T cruzi growth-3: 42.2; NIH3T3 tox: 7.4; NIH3T3 tox 2: -12.1

Results for Cc1cccc(S(=O)(=O)N2CCCCN3[C@H](CO)[C@@H](c4ccc(C#CC(C)C)cc4)[C@H]3C2)c1 ?
Pf Dd2 inh: -41.6; T cruzi growth-1: inconclusive; C diff growth: 3.0; T cruzi growth-2: 101.6*; T cruzi growth-3: inconclusive; NIH3T3 tox: 27.3; NIH3T3 tox 2: 103.2*

How did C[C@H](O)C#Cc1ccc([C@@H]2[C@@H](CO)N3CCCCN(S(=O)(=O)c4ccccc4)C[C@@H]23)cc1 do in these assays?
Pf Dd2 inh: -15.8; T cruzi growth-1: 24.0; C diff growth: -3.6

Results for O=C(NCCCN1CCOCC1)[C@@H]1[C@@H](CO)[C@@H]2Cn3c(cccc3=O)[C@H]1N2C(=O)C1CCCCC1 ?
Pf Dd2 inh: 27.8; C diff growth: 2.0

How did C[C@@H]1CN([C@@H](C)CO)S(=O)(=O)c2ccc(/C=C/c3ccccc3)cc2O[C@H]1CN(C)C(=O)Nc1ccc(F)cc1 do in these assays?
Pf Dd2 inh: -72.8; T cruzi growth-1: 131.5*; C diff growth: -8.9; T cruzi growth-2: 98.5*; T cruzi growth-3: 96.0*; NIH3T3 tox: 38.7*; NIH3T3 tox 2: 60.9*

Results for Cc1noc(C)c1NC(=O)Nc1ccc2c(c1)C(=O)N([C@@H](C)CO)C[C@H](C)[C@H](CN(C)Cc1ccncc1)OCCCC[C@@H](C)O2 ?
Pf Dd2 inh: 6.1; T cruzi growth-1: 33.9; C diff growth: -2.7

How did CC(C)NC(=O)N(C)C[C@@H]1OCCCC[C@H](C)Oc2ccc(NS(=O)(=O)c3cn(C)cn3)cc2C(=O)N([C@@H](C)CO)C[C@@H]1C do in these assays?
Pf Dd2 inh: 32.7; T cruzi growth-1: 30.9; C diff growth: 3.2

How did C[C@H]1CN([C@@H](C)CO)S(=O)(=O)c2ccc(C#CC3CC3)cc2O[C@@H]1CN(C)C(=O)c1cccnc1 do in these assays?
Pf Dd2 inh: -18.2; T cruzi growth-1: 4.6; C diff growth: -2.5

How did Cc1ccc(S(=O)(=O)Nc2ccc3c(c2)C(=O)N([C@H](C)CO)C[C@H](C)[C@H](CN(C)S(=O)(=O)c2ccccc2)OCCCC[C@H](C)O3)cc1 do in these assays?
Pf Dd2 inh: -62.5; T cruzi growth-1: 112.6*; C diff growth: -6.4; T cruzi growth-2: 112.7*; T cruzi growth-3: 38.7; NIH3T3 tox: -1.4; NIH3T3 tox 2: -5.0

Results for O=C(C[C@@H]1C=C[C@@H](NC(=O)c2ccc3c(c2)OCO3)[C@@H](CO)O1)NCc1ccc(Cl)cc1 ?
Pf Dd2 inh: -12.3; T cruzi growth-1: 60.3; C diff growth: 0.2

How did CCCC(=O)Nc1ccc2c(c1)C(=O)N(C)C[C@@H](OC)[C@H](C)CN(C(=O)CC)[C@@H](C)CO2 do in these assays?
T cruzi growth-1: -26.1

Assay outcomes (PubChem BioAssay)
